Bioassay records deposited in PubChem BioAssay by National Center for Advancing Translational Sciences (NCATS).
This is one part of a sample in which hits are shown more often than they occur.
Giardia FBPA inh-1 – Giardia lamblia aldolase inhibition. Potency, µM (highest dose often 59.6 µM), without a hit: top-dose activity, negative = inhibition, usual class: inhibitors. purified Giardia FBPA. 0.71% of 290,000 active; also: potency is read from the fitted curve at half-maximal effect; % is scaled to controls: 0 for no effect and ±100 for the full control effect; nearly all actives have a fitted effect of over 55% in size
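40 nM FBPA preincubated 10 min at RT with compound (up to 57.5 uM final), then substrate plus GAPDH/TPI/NAD/arsenate coupling and diaphorase/resazurin added. Fluorescence read after 20 min at RT, 525/598 nm.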
LmPK inhibitor – LmPK (Leishmania mexicana) enzyme inhibition; purified LmPK, Kinase-Glo ATP luminescence, 1 h; Potency, µM (titrated, usually from 57.5 µM), for inactives: at the highest dose activity change, negative = inhibition, hits mostly inhibitors; 0.37% of 290,000 active; AID 1721; also: potency is read from the fitted curve at half-maximal effect; % is scaled to controls: 0 for no effect and ±100 for the full control effect
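0.1 nM LmPK, 0.5 mM PEP, 0.1 mM ADP; 50 mM imidazole pH 7.2, 7 mM MgCl2, 50 mM KCl; 1 h RT. Kinase-Glo luminescence readout, normalized to no-enzyme (full inhibition) and uninhibited wells.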
Cycloheximide cs – counter-screen hit for Shiga toxin inhibitors, cycloheximide. AID 2314. max response, %. cell reporter, cycloheximide protein synthesis inhibition counterscreen. 12% of 300,000 active; in the data active = max response mostly above about 13%, no sharp cut-off; inactive = mostly below about 14%; also: read at 38.3 µM for the half of the compounds with a filed dose; 0% is about no effect
RE007 growth inh – less growth of the S. pombe RE007 Vpr strain | 0.21% of 360,000 active | Potency, µM (doses to about 92.2 µM), for inactives: top-dose activity change, negative = less growth, usual class: inhibitors | S. pombe RE007 Vpr strain, BacTiter-Glo ATP luminescence, 24 h; active = well fitted falling curve with a large enough effect; inconclusive = small, poorly fitted or top-dose-only effect; inactive = no such curve, though single readings can be large or run the other way; also: potency is read from the fitted curve at half-maximal effect; % is scaled to controls: 0 for no effect and ±100 for the full control effect; nearly all actives have a fitted effect of over 50% in size
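Fission yeast strain RE007, carrying one chromosomally integrated HIV-1 vpr copy, was seeded at OD 0.01 in PMG+AL medium with 23 nL pinned compound. After 24 h at 30 °C and 99% humidity, viability was read by BacTiter-Glo luminescence.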
TbPYK inhibitor – inhibitors of Trypanosoma brucei pyruvate kinase | 0.12% of 410,000 active | TbPYK enzyme, Kinase-Glo Plus ATP luminescence, 45 min | Potency, µM (doses to about 76.8 µM), for the others: top-dose activity, negative = inhibition, actives largely listed as inhibitors; also: potency is read from the fitted curve at half-maximal effect; % is scaled to controls: 0 for no effect and ±100 for the full control effect; nearly all actives have a fitted effect of over 50% in size
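In this concentration-response screen, enzyme-free wells defined baseline while DMSO plates tracked drift. Each reaction combined TbPYK, substrate, compound and 130 uM ADP for 45 min at room temperature. Kinase-Glo Plus luminescence gave the signal.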
Shiga toxin inh – Shiga toxin inhibition; Vero cells, Shiga toxin protein synthesis inhibition reporter; inhibition, % at 38.7 µM; 9.2% of 290,000 active; AID 2315; in the data active = inhibition mostly above about 28%, no sharp cut-off; inactive = mostly below about 43%; also: 0% is about no effect
Giardia growth – inhibitors of Giardia lamblia growth | shares compounds with Giardia FBPA inh-1 | Giardia lamblia trophozoite growth inhibition | Potency, µM (highest dose often 57.5 µM), without a hit: at the top dose activity change, negative = inhibition, most hits filed as inhibitors | 5% of 1,500 active | AID 2785;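 also: potency is read from the fitted curve at half-maximal effect; trophozoites exposed to compound for 48 h at 37 °C; % is scaled to controls: 0 for no effect and ±100 for the full control effect; nearly all actives have a fitted effect of over 70% in size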
Mammal cell tox – toxic to mammalian cells in Giardia aldolase counter-screen; shares compounds with Giardia FBPA inh-1; mammalian cell viability counter-screen, qHTS; Potency, µM (doses to about 57.5 µM), for inactives: at the highest dose viability change, negative = toxicity, actives largely listed as inhibitors; 4% of 1,500 active; AID 2786;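 also: Chinese hamster ovary cells used as mammalian cytotoxicity surrogate; viability measured as cellular ATP by luminescence; potency is read from the fitted curve at half-maximal effect; compound exposure lasted 48 h before reading; % is scaled to controls: 0 for no effect and ±100 for the full control effect; nearly all actives have a fitted effect of over 60% in size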
Giardia FBPA inh-2 – confirmation of Giardia fructose-bisphosphate aldolase inhibitors; Potency, µM (highest dose often 57.5 µM), for inactives: at the top dose activity change, negative = inhibition, actives largely listed as inhibitors; 5% of 1,500 active; purified Giardia aldolase enzyme activity, qHTS; shares compounds with Giardia FBPA inh-1; also: potency is read from the fitted curve at half-maximal effect; % is scaled to controls: 0 for no effect and ±100 for the full control effect; nearly all actives have a fitted effect of over 45% in size
Rabbit aldolase – rabbit FBP aldolase inhibition by Giardia aldolase hits; shares compounds with Giardia FBPA inh-1; 4% of 1,500 active; AID 2794; Potency, µM (top dose mostly 57.5 µM), for the others: top-dose activity, negative = inhibition, hits mostly inhibitors; Rabbit muscle FBPA enzyme inhibition, selectivity counter-screen; also: potency is read from the fitted curve at half-maximal effect; % is scaled to controls: 0 for no effect and ±100 for the full control effect; nearly all actives have a fitted effect of over 60% in size
Target sequence (P00883 whole entry, looked up): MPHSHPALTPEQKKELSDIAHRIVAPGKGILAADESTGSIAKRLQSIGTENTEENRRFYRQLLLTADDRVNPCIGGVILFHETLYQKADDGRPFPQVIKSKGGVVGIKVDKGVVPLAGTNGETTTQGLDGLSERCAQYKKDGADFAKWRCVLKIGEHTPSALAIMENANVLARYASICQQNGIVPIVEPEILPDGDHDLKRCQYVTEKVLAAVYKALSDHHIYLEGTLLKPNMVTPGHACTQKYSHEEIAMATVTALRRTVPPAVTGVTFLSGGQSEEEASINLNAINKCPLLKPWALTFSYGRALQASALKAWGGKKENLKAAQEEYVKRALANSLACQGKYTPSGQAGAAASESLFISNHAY
GAPDH counter – GAPDH inhibition flagged for Giardia aldolase hits | shares compounds with Giardia FBPA inh-1 | GAPDH coupling enzyme counterscreen, biochemical, qHTS | Potency, µM (titrated, usually from 57.5 µM), for inactives: at the highest dose activity change, negative = inhibition, actives largely listed as inhibitors | 6% of 1,500 active; also: potency is read from the fitted curve at half-maximal effect; % is scaled to controls: 0 for no effect and ±100 for the full control effect; nearly all actives have a fitted effect of over 55% in size
An asterisk follows results filed as active; ? = inconclusive; . = no result shown; [ ] = another dose, or the depositor's remark. Unless noted, calls follow the shape of the dose curve; as a rule, active = well fitted curve in the direction sought with a large enough effect; inconclusive = small, poorly fitted or top-dose-only effect, or another doubt; inactive = no such curve, though single readings can be large; an effect the other way counts as inactive or inconclusive.

SMILES | Giardia FBPA inh-1 | LmPK inhibitor | Cycloheximide cs | RE007 growth inh | TbPYK inhibitor | Shiga toxin inh | Giardia growth | Mammal cell tox | Giardia FBPA inh-2 | Rabbit aldolase | GAPDH counter
CCOc1ccc(OCC)c(NC(=O)C2CCCN(S(=O)(=O)c3cc(Br)cc4c3N(C(=O)CC)CC4)C2)c1 (stereo unspecified) | . | . | . | . | 4% | . | . | . | . | . | .
O=C(NC(=S)Nc1ccccn1)c1cccc([N+](=O)[O-])c1 | 16µM* | 1% | 43* | -16% | 0% | 76* | ? | -7% | 5% | 6% | 13%
CCOC(=O)C1=C(O)/C(=C/c2ccc(CNC(=O)C(=O)Nc3ccc(C)cc3)o2)N=C1C | 4.5µM* | -4% | 0 | 1% | -10% | -10 | ? | ? | -28% | -13% | 6%
CCOC(=O)C1CCCN(CCC(=O)Nc2ccc(Br)c(C)c2)C1 (stereo unspecified) | 14µM* | -4% | -1 | -11% | 4% | -1 | ? | -8% | 4% | 8% | 10%
COc1ccc(-c2nc3cnc(N4CCN(C)CC4)nc3n(-c3ccc(OC)cc3)c2=O)cc1 | -22% | . | . | . | . | . | . | . | . | . | .
OC(CNc1ccccc1)Cn1ccc2ccccc21 (stereo unspecified) | 18µM* | 1% | -2 | -12% | -12% | 4 | ? | -4% | -4% | 1% | 4%
CCN(CC(=O)Nc1c(F)cccc1F)C(=O)Cn1c(=O)cnc2ccccc21 | . | . | . | 6% | 2% | . | . | . | . | . | .
Clc1ccccc1CN1CCc2nc(N3CCN(c4ncccn4)CC3)ncc2C1 | . | . | . | . | 4% | . | . | . | . | . | .
CCNC(=S)NS(=O)(=O)c1ccccc1 | 7.9µM* | -6% | 2 | 15% | -1% | -2 | -16% | 12% | 1% | 10% | 14%
CC(C)CC1(C(=O)NCCN2CCOCC2)C=CCN1C(=O)c1ccccc1 (stereo unspecified) | 0% | -2% | -1 | 1% | -5% | -9 | . | . | . | . | .
CC(=O)OC1C=C[C@@H](OC(C)=O)C1 (stereo partly specified) | 7% | . | -2 | . | . | 23 | . | . | . | . | .
Cc1cc(-n2c(C)cc(C(=O)CN3C(=O)NC4(CCCCC4C)C3=O)c2C)no1 (stereo unspecified) | 0% | 0% | -1 | 7% | -6% | 9 | . | . | . | . | .
CCN(CC)S(=O)(=O)c1ccc2oc(C(=O)N(C)Cc3ccccc3)c(C)c2c1 | . | . | . | . | 1% | . | . | . | . | . | .
COc1ccc(N2C(=O)CC(NNc3ncc(Cl)cc3Cl)C2=O)cc1 (stereo unspecified) | 16µM* | -4% | 11 | -17% | 4% | -5 | -1%[10.4 µM] | -13% | 12% | 5% | 8%
Cc1cc(C(=O)NC2CCCN(Cc3ccc(Cl)cc3)C2)no1 (stereo unspecified) | -9% | 2% | 13 | -19% | 9% | -4 | . | . | . | . | .
Cc1cn2c(=O)cc(COc3ccc(NC(=O)COc4ccccc4)cc3)nc2s1 | . | . | . | . | 5% | . | . | . | . | . | .
Cc1ccc2c(c1)C1CN(C)CCC1N2C(=S)NC(=O)c1ccc(Br)cc1 (stereo unspecified) | 16µM* | 5% | 1 | 4% | -13% | -4 | 8.9µM* | -8% | -12% | 6% | 7%
CC(C)(C)C(=O)Cn1c(=O)n(-c2ccccc2)c(=O)c2c3c(sc21)CCC3 | . | . | . | . | 0% | . | . | . | . | . | .
O=C(N/N=C/C=C/c1cccc([N+](=O)[O-])c1)c1ccncc1 | 16µM* | 2% | 5 | 7% | 2% | 46 | 28µM* | -4% | 3% | -4% | 5%
